Screening results as filed in PubChem.
An excerpt weighted towards active compounds, which were near 6% of everything screened.
D1 PAM = Potentiators of Human D1 Dopamine Receptor: qHTS; AID 504651, 2011; potentiation, % at 10 µM; HEK293 TREx D1 cells, calcium flux, dopamine EC20 potentiation; D(1A) dopamine receptor (Homo sapiens), P21728; hit rate 0.036% among 360,000; in the data active = potentiation above about 30%; also: 0% is about no effect
Target sequence (P21728 whole entry, looked up): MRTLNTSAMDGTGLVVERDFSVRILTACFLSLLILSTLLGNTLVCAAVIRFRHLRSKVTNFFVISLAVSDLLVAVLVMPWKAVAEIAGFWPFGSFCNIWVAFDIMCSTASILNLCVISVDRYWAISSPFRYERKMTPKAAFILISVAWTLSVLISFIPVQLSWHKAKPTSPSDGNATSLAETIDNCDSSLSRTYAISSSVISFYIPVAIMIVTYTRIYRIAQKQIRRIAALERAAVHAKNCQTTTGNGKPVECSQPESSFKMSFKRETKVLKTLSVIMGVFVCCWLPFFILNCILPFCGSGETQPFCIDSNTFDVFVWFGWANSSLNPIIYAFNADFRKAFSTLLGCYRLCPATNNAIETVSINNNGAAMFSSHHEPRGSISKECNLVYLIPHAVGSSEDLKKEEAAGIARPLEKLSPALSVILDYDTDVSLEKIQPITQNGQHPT
D1 ag = Allosteric Agonists of the Human D1 Dopamine Receptor: qHTS; D(1A) dopamine receptor (Homo sapiens), P21728; HEK293 T-REx D1 cells, calcium flux, agonist mode; activation, % at 2 µM; hit rate 1% among 360,000; AID 504660, 2011; in the data active = activation above about 30%; also: 0% is about no effect
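Tetracycline-induced HEK293 TREx D1 cells, force-coupled to calcium signalling, were dye-loaded with a no-wash calcium kit. Compound was pin-added after a 10 s baseline. Fluorescence was read kinetically at 1 cycle/s for 180 s, with calcium rises flagged as agonism.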
D3 ag = qHTS of D3 Dopamine Receptor Agonist: qHTS; AID 652048, 2013; D3R DiscoveRx beta-arrestin cells, luminescence, 90 min; max activation, %; hit rate 0.58% among 410,000; in the data active = max activation above about 30%; also: 0% is about no effect
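Agonist-mode cell screen: cells plated at 1500/well and incubated overnight at 37 °C, then exposed to library compounds for 90 min at 37 °C. Detection reagent was added for 30–60 min at room temperature, and luminescence was read.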
D1 antagonist = Antagonist of Human D 1 Dopamine Receptor: qHTS. hit rate 3.2% among 360,000. activity change, negative = inhibition, % at 10 µM. D(1A) dopamine receptor (Homo sapiens), P21728. HEK293 TREx D1 cells, calcium flux, dopamine EC80; hits give low values. AID 504652, 2011; in the data active = activity change below about -30%; also: % is scaled to controls: 0 for no effect and ±100 for the full control effect
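Tetracycline-induced HEK293 T-REx cells with force-coupled D1 receptor were loaded with a no-wash calcium dye. Compound was added after a 10 s baseline and read kinetically for 180 s; EC80 dopamine was then added and calcium flux followed another 180 s.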
D3 antag = qHTS of D3 Dopamine Receptor Antagonist: qHTS; D3R cells, DiscoveRx beta-arrestin luminescence, antagonist mode; hits give low values; max response, negative = inhibition, %; hit rate 2.5% among 360,000; AID 652054, 2013; in the data active = max response below about -50%; inconclusive = no clear call, values can overlap the other calls; also: % is scaled to controls: 0 for no effect and ±100 for the full control effect
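Cells expressing the human receptor were seeded at 1500 cells/well, incubated overnight at 37 degrees C in 5% CO2, then exposed to library compounds with dopamine controls for 90 minutes at 37 degrees C before luminescent detection.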
* = called active by the depositor; ? = inconclusive; nt = no result given; ! = a repeat was not active.

SMILES	D1 PAM	D1 ag	D3 ag	D1 antagonist	D3 antag
Cc1noc(/C=C/c2ccco2)c1S(=O)(=O)N1CCC(C(=O)Nc2ccc(F)cc2F)CC1	3	3	-8	-1	nt
CCCCN(C)C(=O)c1ccc2c(c1)NC(=O)C(CC(C)C)N2 (stereo not drawn)	0	-3	5	18	nt
COc1ccccc1N1CCN(CCN2C(=O)CC(=C3c4ccccc4-c4ccccc43)C2=O)CC1	nt	nt	-7	nt	-76*
COc1ccc(CCNC(=O)C(=O)NCC2OCCN2S(=O)(=O)c2ccc(OC)cc2)cc1 (stereo not drawn)	-7	12	2	-35*	7
CN1CCN(CCCNC(=O)c2ccc(CSCc3cccc(Cl)c3)o2)CC1	4	1	-10	8	6
COc1ccc(CN2CCN(Cc3c[nH]c4ccccc34)CC2CCO)c(F)c1 (stereo not drawn)	-11	15	-11	-36*	0
Cc1ccc(F)cc1-c1cc(C(=O)NCc2cc(C(F)(F)F)cc(C(F)(F)F)c2)[nH]n1	nt	nt	-13	nt	-70*
Cc1sc2nc(C3CC3)nc(SCC(=O)N3c4ccccc4CC3C)c2c1C (stereo not drawn)	1	5	42*	1	54
CCOC(=O)c1sc2ccccc2c1S(=O)(=O)N1CCN(c2cc(C)ccc2C)CC1	-1	3	-3	25	nt
COc1ccccc1NC(=O)C1CCCN(S(=O)(=O)c2c(C)noc2C)C1 (stereo not drawn)	-3	5	12	-10	6
Nc1c(C(=O)Nc2ccccc2)nnn1Cc1ccc(F)cc1Cl	2	88*	-12	-31*	nt
Cc1nc(N2CCOCC2)c(C#N)c(C)c1Br	1	-4	0	17	25
O=C(OCC(O)CO)c1ccccc1Nc1ccnc2cc(Cl)ccc12 (stereo not drawn)	-5	5	46*!	-17	49
O=[N+]([O-])c1cccc2nc(-c3ccccc3)c(-c3ccccc3)nc12	-4	5	-21	5	-5
COc1ccc(-c2cc3onc(-c4c(Cl)cccc4Cl)c3c(=O)n2C)cc1	-6	7	-4	-33*	2
CCN(CC)CCNC(=O)c1ccc2nc(CCc3ccccc3)oc2c1	0	16	-8	-7	nt
COC(=O)c1cc(NC(=O)c2ccccc2F)cc(C(=O)OC)c1	3	6	1	-32*	-8
CC(=O)Nc1cccc(NC(=O)CSc2nc3ccccc3o2)c1	-3	13	2	3	8
COc1ccc(Cl)cc1NC(=O)CN1C(=O)COc2ccc(S(=O)(=O)NC3CCCC3)cc21	-5	5	-1	-16	nt
CC(Cc1cccc(C(F)(F)F)c1)NCCOC(=O)c1ccccc1 (stereo not drawn)	7	10	-81	0	-99*
COc1ccc(CNS(=O)(=O)c2cc(Br)cc3c2N(C(C)=O)C(C)C3)cc1 (stereo not drawn)	-6	1	0	-5	-89*
COc1cccc(N2CC(NC(=O)c3ccc(S(=O)(=O)N4CCOCC4)cc3)CC2=O)c1 (stereo not drawn)	1	0	-11	nt	nt
CN1CCN(c2ccc(NC(=O)c3ccc(-c4ccc(Cl)cc4)o3)cc2)CC1	-2	21	-5	-72*	0
COc1ccc(CNC(=O)Cc2c(C)c3ccc(O)cc3oc2=O)cc1	2	2	6	-7	nt
CCCCOC(=O)c1ccc(NC(=O)COC(=O)C2CSC3(C)CCC(=O)N23)cc1 (stereo not drawn)	-7	22	-12	-46*	3
SMILES	D1 PAM	D1 ag	D3 ag	D1 antagonist	D3 antag
Cc1cc(=O)[nH]c2nnc(SCC(=O)N3CC(C)OC(C)C3)n12 (stereo not drawn)	-4	3	1	33	9
NC(=O)c1c(NC(=O)c2c(F)cccc2F)sc2c1CCN(Cc1ccccc1)C2	-1	155*	-2	12	5
Cc1ccc(C(=O)C(C)OC(=O)c2cc3cc([N+](=O)[O-])ccc3oc2=O)cc1 (stereo not drawn)	5	-1	-7	2	-99*
CCOC(=O)c1ccc(NC(=O)c2c(-c3c(F)cccc3Cl)noc2C)cc1	-4	10	-4	-11	nt
Cc1cc(C)cc(NC(=O)CN2CCN(c3ccccn3)CC2)c1	-8	-2	-17	-28	-21
O=C1Oc2ccccc2C(=O)/C1=C/N1CCN(c2ccccc2F)CC1	-11	3	-27	-9	-59*
CCCSC1=N/C(=C/c2ccsc2)C(=O)N1c1ccccc1	-13	13	18	-38*	-1
COc1ccc(OCCCN2CCc3ccccc3C2)cc1	-10	2	-19	-8	-109*
Cc1cccc(C)c1NC(=O)c1ccc(-c2cc(F)ccc2F)o1	nt	nt	-21	nt	-57*
CCC(C)n1c(SCc2ccc(F)cc2Cl)nc2ccsc2c1=O (stereo not drawn)	0	21	-12	-6	nt
CC(C)CC(=O)Nc1nnc(SCc2cc(=O)n3ccccc3n2)s1	-2	3	5	4	nt
Cc1ccc(C)c(N2CCN(CCCNC(=O)Cn3ncc4c([nH]c5ccccc54)c3=O)CC2)c1	4	-2	-18	-25	nt
COc1ccc(NC(=O)CCN2CCCC(C)C2)cc1 (stereo not drawn)	-1	1	0	-6	-74*
CCOc1ccc(NS(=O)(=O)c2ccc(C(=O)N3CCCC(C)C3)cc2)cc1 (stereo not drawn)	6	59*	9	-52*	2
CCc1ccc(NC(=O)CC2C(=O)N(c3cccc(OC)c3)C(=O)N2C2CCCC2)cc1 (stereo not drawn)	-2	0	-11	-5	nt
CCOC(=O)c1noc2ncnc(N3CCN(c4ccccc4OC)CC3)c12	1	1	-11	-15	nt
CCc1ccccc1NC(=O)c1cc(S(=O)(=O)N2CCc3ccccc32)cn1C	-5	3	1	-10	-5
COc1ccc(CNC(=O)CSc2ncc3c(n2)-c2cc(Cl)ccc2N(Cc2ccccc2)S3(=O)=O)cc1OC	-3	2	-2	14	nt
CC1(Oc2ccccc2)CCN(Cc2csc3ccccc23)C1 (stereo not drawn)	nt	nt	-10	nt	-83*
Cc1ccc(CN(C(=O)COc2ccc(C(C)C)cc2)C2CCS(=O)(=O)C2)o1 (stereo not drawn)	2	0	-16	-4	nt
